ChEMBL document CHEMBL4513137, “CO-ADD screening of University of Manchester (UK) compounds”
Measured potencies and affinities stand elsewhere.

Assays:
[1] = tested on: Staphylococcus aureus; settings: Concentration 32 ug.mL-1; ASSAY_TEST Inhibition of Bacterial Growth; detection method Absorption (OD600); MEDIA CAMHB; plate type 384well; NBS; CORNING #3640; time 18 hr
[2] = tested on: Escherichia coli; settings: Concentration 32 ug.mL-1; ASSAY_TEST Inhibition of Bacterial Growth; detection method Absorption (OD600); MEDIA CAMHB; plate type 384well; NBS; CORNING #3640; time 18 hr

Structure (SMILES)	Inhibition [1]	Inhibition [2]
CC(=O)c1ccc(-c2ccccc2Nc2ccccc2)cc1	12.03%	6.5%
COc1cccc(Nc2ccccc2)c1-c1c(Cl)cc(Br)cc1Cl	19.63%	4.62%
c1ccc(Nc2ccccc2-c2ncccn2)cc1	6.34%	1.3%
COc1cccc(Nc2ccccc2)c1-c1ccc([N+](=O)[O-])cc1	23.81%	7.82%
O=[N+]([O-])c1ccc(-c2ccccc2Nc2ccccc2)cc1F	18.96%	3.69%
Clc1cc(Br)cc(Cl)c1-c1ccccc1Nc1ccccc1	22.27%	-3.79%
O=[N+]([O-])c1cc(Cl)c(-c2ccccc2Nc2ccccc2)c(Cl)c1	19.61%	-7.56%
O=[N+]([O-])c1ccc(-c2c(Nc3ccccc3)ccc3ccccc23)cc1	8.24%	-0.39%
O=[N+]([O-])c1ccc(-c2ccccc2Nc2ccccc2Br)cc1	15.02%	-1.08%
O=[N+]([O-])c1ccc(-c2cccc3c2[nH]c2ccccc23)cc1	21.52%	3.84%
N#Cc1ccc(-c2ccccc2Nc2ccccc2)cc1	12.74%	-6.88%
Cc1cc([N+](=O)[O-])ccc1-c1ccccc1N(C)c1ccccc1	-10.68%	0.54%
COc1cc([N+](=O)[O-])ccc1-c1ccccc1Nc1ccccc1	23.48%	-2.88%
Cc1ccccc1Nc1ccccc1-c1ccc([N+](=O)[O-])cc1	21.4%	-4.33%
